Bioassay records deposited in PubChem BioAssay by National Center for Advancing Translational Sciences (NCATS).
ELG1 DNA repair = inhibitors of ELG1-dependent DNA repair in HEK293T cells | HEK293T ELG1-luciferase reporter, luminescence, 16 h; DNA damage induced by 5-fluorouridine | Potency, µM (top dose mostly 46.1 µM), without a hit: at the highest dose activity change, negative = inhibition, usual class: inhibitors | 330,000 compounds, 2.3% hits | AID 504467; further: on the % scale 0 is the no-effect control and ±100 the full control effect; nearly all actives have a fitted effect of over 55% in size
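Quantitative HTS, concentration-response format. 2,000 cells/well co-treated with 5-fluorouridine and compound, 16 hr in 5% CO2 at 37 °C; ONE-Glo luminescence read after 30 min.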
KB-3-1 tox = KB-3-1 parental cell cytotoxicity | AID 1347075 | Potency, µM (top dose mostly 46.1 µM), usual class: cytotoxic | 400,000 compounds, 1.4% hits | KB-3-1 viability, CellTiter-Glo ATP luminescence, 72 h; further: on the % scale 0 is the no-effect control and ±100 the full control effect; nearly all actives have a fitted effect of over 60% in size
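72 h, 37 °C compound treatment of KB-3-1 parental cells; CellTiter-Glo added, 10 min, luminescence read. Data corrected against DMSO-only plates and normalized before curve fitting.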
MCF10A rereplic = induces DNA re-replication in MCF 10a normal breast cells; MCF 10A DNA re-replication, Hoechst nuclear intensity, 48 h; Potency, µM (top dose mostly 46.1 µM), without a hit: at the highest dose activity, positive = re-replication, actives largely listed as activators; 350,000 compounds, 2.9% hits; further: % of control where 0% means no effect; nearly all actives have a fitted effect of over 50% in size
SW480 rerep = DNA re-replication induction in SW480 cells. SW480 DNA re-replication, Hoechst DNA content imaging, 48 h. Potency, µM (doses to about 46.1 µM), inactives show top-dose re-replication activation, actives largely listed as activators. 340,000 compounds, 1.8% hits; further: % of control where 0% means no effect; nearly all actives have a fitted effect of over 55% in size
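Per well, 250 cells were exposed to pinned compound for 48 hr. Nuclear DNA was visualised with Hoechst (40 min, 37 C) and total object intensity recorded by fluorescence scanning.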
KB-V1 MDR tox = KB-V1 MDR subline cytotoxicity; 400,000 compounds, 3.4% hits; Potency, µM (top dose mostly 46.1 µM), most hits filed as cytotoxic; KB-V1 MDR cells viability, CellTiter-Glo, 72 h; further: on the % scale 0 is the no-effect control and ±100 the full control effect; nearly all actives have a fitted effect of over 60% in size
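In this primary screen, KB-V1 cells overexpressing P-gp are incubated with library compounds (lowest to highest concentration) for 72 h at 37 degrees C before a luminescent ATP viability read.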
* = called active by the depositor; ! = repeats disagree. Only some compounds are listed: those with a hit (about 8.2% of all), similar ones and a draw of the others. The call rests on the fitted dose curve; in most records, active means well fitted curve in the direction sought with a large enough effect; inconclusive means small, poorly fitted or top-dose-only effect, or another doubt; inactive means no such curve, though single readings can be large; an effect the other way counts as inactive or inconclusive. Potency means the concentration at half of the fitted maximal effect.

How did COCCNC(=O)C1(C)CCN(C(=O)c2cc(C)nn2C(C)(C)C)C1 (centres undefined) do in these assays?
KB-3-1 tox: inactive; KB-V1 MDR tox: inactive

Results for CCN1C(=O)C2(Nc3ccccc3-c3nc4ccccc4n32)c2cc(OC)ccc21 (centres undefined) ?
ELG1 DNA repair: inconclusive; KB-3-1 tox: inconclusive; MCF10A rereplic: 1%; SW480 rerep: 1%; KB-V1 MDR tox: 13µM*

What do the screens show for `Cc1ccc(Nc2c(-c3ccccn3)nc3cc(C)ccn23)cc1`?
ELG1 DNA repair: inconclusive; KB-3-1 tox: inconclusive; MCF10A rereplic: inconclusive; SW480 rerep: 7%; KB-V1 MDR tox: inconclusive

Results for CC(C)(C)OC(=O)N[C@H](C(=O)OC(C)(C)C)c1ccc2ccccc2c1 ?
ELG1 DNA repair: 6%; KB-3-1 tox: inactive; MCF10A rereplic: 3%; SW480 rerep: -2%; KB-V1 MDR tox: inactive

What do the screens show for `COc1ccc(NC(=O)c2ccc(-c3nc(CSc4ccccc4)c(C)o3)cc2)c(OC)c1`?
KB-3-1 tox: inactive; KB-V1 MDR tox: inactive

Results for CCOC(=O)c1cnc(SC)nc1Oc1cccc(NS(=O)(=O)c2ccc(Cl)cc2)c1 ?
ELG1 DNA repair: 23µM*; KB-3-1 tox: inconclusive; MCF10A rereplic: 16%; SW480 rerep: 14%; KB-V1 MDR tox: inconclusive

What do the screens show for `CCC(=O)N1CCN(c2ccc(NC(=O)c3ccco3)cc2Cl)CC1`?
ELG1 DNA repair: inconclusive; KB-3-1 tox: inactive; MCF10A rereplic: -2%; SW480 rerep: 1%; KB-V1 MDR tox: inconclusive

Results for O=C(c1cccc(C(F)(F)F)c1)N1CCC(O)(CS(=O)(=O)Cc2ccccc2)CC1 ?
ELG1 DNA repair: -5%; KB-3-1 tox: inactive; MCF10A rereplic: 0%; SW480 rerep: -13%; KB-V1 MDR tox: inactive

How did CN(C)/C=N/C(=S)Nc1ccc(Cl)cc1Cl do in these assays?
ELG1 DNA repair: inconclusive; KB-3-1 tox: inactive; MCF10A rereplic: inconclusive; SW480 rerep: 21µM*; KB-V1 MDR tox: inactive

Results for Cc1cc(/C=C2\Sc3ccccc3N2C)cc(C)[n+]1CC1CCCO1 (centres undefined) ?
ELG1 DNA repair: inconclusive; KB-3-1 tox: 0.65µM*; MCF10A rereplic: inconclusive; SW480 rerep: 9.2µM*; KB-V1 MDR tox: inactive

How did O=C(N/N=C/c1sc(N2CCCCC2)nc1-c1cccs1)C1CC1 do in these assays?
ELG1 DNA repair: inconclusive; KB-3-1 tox: inactive; MCF10A rereplic: inconclusive; SW480 rerep: inconclusive; KB-V1 MDR tox: inactive

Results for COc1ccc(C(=O)N2CCC2(C)C(=O)NC(C)C)cc1 (centres undefined) ?
KB-3-1 tox: inactive; KB-V1 MDR tox: inactive

How did CSc1ccc(CNC(=O)c2sc3ncnc(N(C)C4CCCCC4)c3c2C)cc1 do in these assays?
KB-3-1 tox: inactive; KB-V1 MDR tox: inactive

What do the screens show for `CCOC(=O)c1c(NC(=O)c2cccc(N3C(=O)CCC3=O)c2)sc(C)c1C`?
ELG1 DNA repair: inconclusive; KB-3-1 tox: inactive; MCF10A rereplic: 14%; SW480 rerep: -4%; KB-V1 MDR tox: 10µM*

How did Cc1ccc(NCc2cccc(B(O)O)c2)cc1 do in these assays?
KB-3-1 tox: inactive; MCF10A rereplic: -6%; SW480 rerep: inconclusive; KB-V1 MDR tox: inactive

What do the screens show for `CCOc1ccc(-c2noc(-c3csc([C@@H]4O[C@H](CO)[C@H](O)[C@H](O)[C@H]4O)n3)n2)cc1`?
KB-3-1 tox: inactive; KB-V1 MDR tox: inactive

How did CCC(C)NC(=O)c1sc2nc3n(c(=O)c2c1C)CCC3 (centres undefined) do in these assays?
KB-3-1 tox: inactive; KB-V1 MDR tox: inactive

What do the screens show for `Cc1ccc(C(=O)COC(=O)c2ccc3c(c2)C(=O)N(c2cccc4ncccc24)C3=O)cc1`?
ELG1 DNA repair: -28%; KB-3-1 tox: inactive; MCF10A rereplic: inconclusive; SW480 rerep: -3%; KB-V1 MDR tox: inactive

Results for CC(=O)c1ccc(NC(=O)c2cc(C)nc3c2c(C)nn3-c2ccc(C)cc2)cc1 ?
KB-3-1 tox: inactive; KB-V1 MDR tox: inactive

How did c1ccc(N2CCN(c3nc(-c4cccs4)nc4ccccc34)CC2)cc1 do in these assays?
ELG1 DNA repair: -23%; KB-3-1 tox: inactive; MCF10A rereplic: 23µM*; SW480 rerep: -1%; KB-V1 MDR tox: inactive

Results for Cc1cccc(NC(=O)c2cccc3c2C(=O)c2ccccc2-3)c1 ?
ELG1 DNA repair: 12%; KB-3-1 tox: inactive; MCF10A rereplic: 22%; SW480 rerep: -1%; KB-V1 MDR tox: 6.5µM*

Results for CCOC(=S)SCC(=O)N1CCc2cc(OC)ccc2C1C1C(=O)CCCC1=O (centres undefined) ?
ELG1 DNA repair: -6%; KB-3-1 tox: inconclusive; MCF10A rereplic: inconclusive; SW480 rerep: 10µM*; KB-V1 MDR tox: inconclusive

How did CCOc1ccc(NC(=O)CSc2oc(-c3ccc(C)cc3)nc2S(=O)(=O)c2ccc(C)cc2)cc1 do in these assays?
KB-3-1 tox: inactive; KB-V1 MDR tox: inactive

How did CC(C)c1ccc2c(c1)[C@H]1OCC[C@H]1[C@@H](c1cccs1)N2 do in these assays?
ELG1 DNA repair: inconclusive; KB-3-1 tox: 6.5µM*; MCF10A rereplic: 7.3µM*; SW480 rerep: 9.2µM*; KB-V1 MDR tox: 2.3µM*

How did NC(N)=N/N=C/c1ccc(OS(=O)(=O)c2ccccc2)cc1 do in these assays?
ELG1 DNA repair: inconclusive; KB-3-1 tox: inactive; MCF10A rereplic: 18µM*; SW480 rerep: 5.8µM*; KB-V1 MDR tox: inactive

How did CCOC(=O)Cc1csc(NC(=O)c2ccc(Br)cc2)n1 do in these assays?
ELG1 DNA repair: -19%; KB-3-1 tox: inactive; MCF10A rereplic: 3%; SW480 rerep: -13%; KB-V1 MDR tox: inactive

How did CCc1nnc(NC(=O)c2nc(S(=O)(=O)Cc3cccc(C)c3)ncc2Cl)s1 do in these assays?
ELG1 DNA repair: inconclusive; KB-3-1 tox: 21µM*; MCF10A rereplic: inconclusive; SW480 rerep: 5.8µM*; KB-V1 MDR tox: inconclusive

Results for CC(C)(C)c1ccc(C(=O)NNC(=O)c2cccc(Br)c2)cc1 ?
ELG1 DNA repair: inconclusive; KB-3-1 tox: inactive; MCF10A rereplic: 12µM*; SW480 rerep: inconclusive; KB-V1 MDR tox: inactive

How did CC(C)N(C(=O)[C@H]1C[C@H](CC(=O)NCCN2CCOCC2)C(=O)N2CCc3c([nH]c4cc(-c5ccco5)ccc34)[C@]12C)C(C)C do in these assays?
ELG1 DNA repair: 7%; KB-3-1 tox: inactive; MCF10A rereplic: -38%; SW480 rerep: 16µM*; KB-V1 MDR tox: inactive

How did O=C(CSc1ccsc1[N+](=O)[O-])N1CCN(c2ccccc2)CC1 do in these assays?
ELG1 DNA repair: -1%; KB-3-1 tox: 5.8µM*; MCF10A rereplic: -1%; SW480 rerep: -6%; KB-V1 MDR tox: inconclusive

Results for COc1ccc(-c2csc(NC(=O)c3ccc(OCC(=O)N4CCOCC4)c(OC)c3)n2)cc1 ?
ELG1 DNA repair: 16µM*; KB-3-1 tox: inconclusive; MCF10A rereplic: inconclusive; SW480 rerep: 1%; KB-V1 MDR tox: inconclusive
